# TEAD-YAP block – TEAD-YAP interaction inhibition, primary screen, TEAD-YAP interaction inhibitor project, luminescence, HEK-TIYL cells | TEAD-Gal4/YAP UAS-luciferase luminescence | inhibition, % at 9.12 µM | actives 1.4% (n = 640,000); in the data active = inhibition above about 32%;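 note: 0% = median of test compound wells and 100% = reference inhibitor wells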
# GPR151 activ – activators of human GPR151, primary screen, cell-based, PathHunter beta-arrestin, luminescence | PathHunter beta-arrestin GPR151 cells | actives 1% (n = 650,000) | G-protein coupled receptor 151 (Homo sapiens), Q8TDV0 | activation, % at 11.2 µM | AID 1508602, 2020; in the data active = activation above about 4.9%;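 note: 0% = median of compound wells and 100% = cells with positive control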
# FBW7 activator – FBW7 E3 ligase activators, primary screen, biochemical, AlphaScreen, human | F-box/WD repeat-containing protein 7 (Homo sapiens), Q969H0 | normalized activity (activation), % at 26.1 µM | AlphaScreen FBW7–phospho-cyclin E peptide binding, activator screen | actives 0.13% (n = 650,000); in the data active = normalized activity above about 1.9%;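 note: purified mutant Fbw7 with reduced substrate affinity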
# Target sequence (Q969H0 whole entry, looked up): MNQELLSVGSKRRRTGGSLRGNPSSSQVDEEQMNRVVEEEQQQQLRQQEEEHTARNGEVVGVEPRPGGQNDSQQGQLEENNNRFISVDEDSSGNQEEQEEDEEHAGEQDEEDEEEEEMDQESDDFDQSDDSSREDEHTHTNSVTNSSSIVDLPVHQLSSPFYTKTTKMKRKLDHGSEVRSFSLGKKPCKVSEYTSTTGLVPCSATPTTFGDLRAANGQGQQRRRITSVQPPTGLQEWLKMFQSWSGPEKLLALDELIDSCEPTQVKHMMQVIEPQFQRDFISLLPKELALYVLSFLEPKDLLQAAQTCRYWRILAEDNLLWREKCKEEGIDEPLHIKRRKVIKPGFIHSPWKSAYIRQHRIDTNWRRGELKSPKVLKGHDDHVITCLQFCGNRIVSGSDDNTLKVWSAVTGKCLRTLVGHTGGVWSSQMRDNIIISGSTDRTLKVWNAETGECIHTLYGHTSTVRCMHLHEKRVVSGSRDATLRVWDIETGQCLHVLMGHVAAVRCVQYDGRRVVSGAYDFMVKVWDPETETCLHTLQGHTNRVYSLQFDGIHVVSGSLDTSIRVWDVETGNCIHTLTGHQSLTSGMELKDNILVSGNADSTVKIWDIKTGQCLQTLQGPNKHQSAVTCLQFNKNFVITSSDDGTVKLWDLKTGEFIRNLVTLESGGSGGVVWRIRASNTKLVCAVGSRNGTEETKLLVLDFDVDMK
# MITF primary – MITF inhibitors, primary screen, biochemical, AlphaScreen, human; actives 0.91% (n = 650,000); Microphthalmia-associated transcription factor (Homo sapiens), O75030; inhibition, % at 2.6 µM; AlphaScreen MITF homodimerization, bead proximity signal; in the data active = inhibition above about 50%;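 note: 0% = vehicle wells with protein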
# GPR151 confirm – GPR151 activators, triplicate retest, confirmation, cell-based, PathHunter beta-arrestin, luminescence | shares compounds with GPR151 activ | GPR151 PathHunter beta-arrestin cells, 90 min; % of EA-reagent control over plate median | activation, % at 11.2 µM | 6,700 tested, under 10 active | AID 1508609, 2020;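 active = mean percent activation across replicates above the confirmation screen cutoff of 4.91%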
# GPR119 counter – GPR119 activators in beta-arrestin cells, counter-screen for GPR151 activator project, cell-based, PathHunter beta-arrestin, luminescence, triplicate; shares compounds with GPR151 activ; actives 0.3% (n = 6,700); AID 1508611, 2020; 90 min; 0 = compound-well median, 100 = enzyme-acceptor control; activation, % at 11.2 µM;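 active = mean percent activation in the counterscreen above 29.09%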;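 note: counterscreen on off-target GPR119 to flag nonselective hits from the GPR151 activator screen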
# * = called active by the depositor; . = no result shown; ! = not confirmed by another sample. An excerpt weighted towards active compounds, which were near 3.5% of everything screened.
SMILES,TEAD-YAP block,GPR151 activ,FBW7 activator,MITF primary,GPR151 confirm,GPR119 counter
c1ccc2cc(-c3cnc4ccc(NCCCN5CCOCC5)nn34)ccc2c1,-6.3,0.6,-0.5,-18.8,.,.
O=C(Cc1c(O)c2ccccc2[nH]c1=O)NCc1ccccn1,4.5,5.6*,-0.5,16.0,0.1,5.8
O=C(Cn1cc([N+](=O)[O-])cn1)Nc1ccccn1,1.5,2.8,0.0,1.4,.,.
Cc1ccc(-n2c(C)c3c(C)nnc(C)c3c2C)cc1N,-4.8,5.3*,0.1,-3.8,0.8,-3.1
CCOC(=O)C(Cc1cccc(Cl)c1)(NC(C)=O)C(=O)OCC,-4.8,0.0,0.0,5.5,.,.
CCCc1[nH]n(-c2ccc(F)cc2)c(=O)c1C=NCCCn1ccnc1,0.0,-1.6,0.0,7.5,.,.
Cc1ccc(S(=O)(=O)/N=c2\sc(C3=c4ccccc4=NC3=O)c(O)n2C)cc1,13.1,6.8*,0.0,5.2,0.3,-0.6
COCCNC(=O)c1ccccc1NC(=O)C(C)N(c1ccc(OC)cc1)S(C)(=O)=O (centres undefined),-3.5,6.7*,-0.1,-9.9,0.0,-8.2
C=Cc1ccc(Cn2c(C)c(CNCCC3=CCCCC3)c(C(=O)O)c2C)cc1,-2.1,6.3*,0.1,15.5,-0.8,-8.5
O=C(Cc1ccccc1)NC1CCN(Cc2nnnn2Cc2ccco2)CC1,0.5,0.0,-0.1,2.5,.,.
COc1ccc(-c2c(C)nn3c(NCc4ccncc4)c(C)c(C)nc23)cc1,6.3,0.1,-0.1,15.8,.,.
O=C(Nc1nnc(N2CCCC2)s1)Nc1ccc(Br)cc1F,-11.2,5.6*,-0.1,0.1,0.0,-3.3
O=C(c1ccc2c(c1)OCO2)N1CCN(Cc2ccc3c(c2)OCO3)CC1,-3.8,-1.6,-0.2,-3.3,.,.
CCCCn1c(=O)c2c(nc3n(-c4ccc(C(=O)OCC)cc4)c(C)cn23)n(C)c1=O,6.4,5.6*,0.3,14.7,1.3,-10.5
CCCN1C(=O)/C(=C/c2ccc(OC)cc2)SC1=S,-10.9,-0.6,-0.1,9.1,.,.
CC(C)(CN1CCN(c2ccccc2)CC1)NS(=O)(=O)c1ccccc1,-7.0,5.5*,-0.2,4.7,0.0,-3.7
CCOc1cc(C=C2C(=O)NC(=O)NC2=O)ccc1OS(=O)(=O)c1ccc(OC)cc1,6.4,6.0*,-0.1,-11.4,0.5,3.6
CC1=NC2(CCN(C(=O)NC(C)C)CC2)N=C1c1ccccc1,-4.7,9.1*,0.4,10.9,-0.2,-5.8
S=C(NCc1ccncc1)Nc1cccc(Cl)c1,3.1,0.9,0.0,-13.7,.,.
COc1ccc(C=O)cc1Cn1cnc([N+](=O)[O-])n1,8.1,5.5*,0.0,0.2,-0.6,-3.3
Cc1cccc(C)c1NC(=O)CSc1nc2ccccc2o1,13.2,7.6*,-0.2,3.1,-1.1,-5.6
O=C(Nc1nnc(-c2ccccc2)o1)c1ccc([N+](=O)[O-])o1,11.5,1.4,0.0,-14.1,.,.
COCCNC(=O)c1c(N)n(CCc2ccc(OC)c(OC)c2)c2nc3ccccc3nc12,9.5,10.2*,0.6,7.7,0.6,-1.4
CCCCCC(=O)N1c2ccccc2NC2=C(C(=O)CC(C)(C)C2)C1c1ccccc1OC (centres undefined),16.1,0.5,0.2,1.2,.,.
COc1cc(OC)c(CN2CCN(Cc3ccc4c(c3)OCO4)CC2)cc1Br,-4.8,3.5,0.0,39.3,.,.
SMILES,TEAD-YAP block,GPR151 activ,FBW7 activator,MITF primary,GPR151 confirm,GPR119 counter
CCc1ccc(N2C(=O)NC(=O)/C(=C\c3ccc(I)o3)C2=O)cc1,-0.7,0.6,0.5,13.8,.,.
Cc1ccc(NC(=O)C(CC(=O)O)NCc2ccco2)cc1 (centres undefined),-6.0,7.6*,0.1,-5.5,-0.5,3.0
COCC(=O)N1CCCc2ccc(NS(=O)(=O)c3ccc(C)c(C)c3)cc21,15.1,0.2,-0.1,17.0,.,.
CCOC(=O)c1cc2c(=O)n3ccccc3nc2n(C2CCCCC2)c1=NC(=O)c1cccnc1,-15.4,-2.3,-0.5,14.9,.,.
CCOc1ccc(C(=O)NCCc2ccc(OC)c(OC)c2)cc1,-0.2,1.0,0.0,3.8,.,.
O=C(CCc1ccccc1)N1CCCC(CNS(=O)(=O)c2cccs2)C1 (centres undefined),-0.2,-0.5,-0.1,2.9,.,.
CCOc1ccc(NC(=O)C(Sc2ccccc2)c2ccccc2)c([N+](=O)[O-])c1 (centres undefined),-13.6,6.1*,-0.2,7.4,0.9,17.8
CCOc1ccc(NC(=O)CSC2=C(C#N)C(c3ccco3)C(C(=O)Nc3ccccc3)=C(C)N2)cc1 (centres undefined),20.8,5.0*,0.1,2.8,-0.7,-7.2
CCOc1ccccc1N1CCN(C(=O)Nc2ccc(OC)c(OC)c2)CC1,-1.4,7.8*,0.0,-1.8,-1.1,-17.6
CC(C)CN(CC(C)C)S(=O)(=O)c1ccccc1[N+](=O)[O-],-5.4,0.6,-0.2,-3.9,.,.
Cc1ccc(NC(=O)CSc2nc3c(c(=O)n2C)SCC3)c(C)c1,24.7,7.4*,0.0,4.7,0.2,6.0
O=C(O)c1ccc(CNCc2ccc(Cl)cc2Cl)cc1,15.2,8.9*,0.7,19.1,-1.5,-15.2
CCc1cccc(OCC(=O)Nc2ccccc2C(N)=O)c1,-22.4,10.0*,-0.2,0.0,-0.8,7.1
COc1ccc(Cn2c(=O)[nH]c3c(C(N)=O)nc(-c4cccc(C)c4)nc32)cc1,6.9,-0.2,0.0,-0.1,.,.
COc1ccc(CNC(=O)CCCn2c(=O)[nH]c3ccccc3c2=O)cc1,-3.4,7.0*,-0.1,-9.0,-0.3,-1.7
O=C(Cn1c(=O)oc2cc(Cl)ccc21)NN1CCOCC1,2.2,-0.9,-0.3,0.4,.,.
Cc1cc(NC(=O)CN2CCN(c3cccc(Cl)c3)CC2)no1,0.6,2.3,0.0,-3.8,.,.

# From PubChem BioAssay
